This passage reports Percent Effect results from ChEMBL document CHEMBL3988442, “University of Dundee, Small-Polar-MMV Screening Library” (2021).

One assay deals with T1, Tyrosyl-tRNA synthetase, putative (Trypanosoma cruzi (strain CL Brener)) (UniProt Q4DSP6).
T1 sequence (whole entry): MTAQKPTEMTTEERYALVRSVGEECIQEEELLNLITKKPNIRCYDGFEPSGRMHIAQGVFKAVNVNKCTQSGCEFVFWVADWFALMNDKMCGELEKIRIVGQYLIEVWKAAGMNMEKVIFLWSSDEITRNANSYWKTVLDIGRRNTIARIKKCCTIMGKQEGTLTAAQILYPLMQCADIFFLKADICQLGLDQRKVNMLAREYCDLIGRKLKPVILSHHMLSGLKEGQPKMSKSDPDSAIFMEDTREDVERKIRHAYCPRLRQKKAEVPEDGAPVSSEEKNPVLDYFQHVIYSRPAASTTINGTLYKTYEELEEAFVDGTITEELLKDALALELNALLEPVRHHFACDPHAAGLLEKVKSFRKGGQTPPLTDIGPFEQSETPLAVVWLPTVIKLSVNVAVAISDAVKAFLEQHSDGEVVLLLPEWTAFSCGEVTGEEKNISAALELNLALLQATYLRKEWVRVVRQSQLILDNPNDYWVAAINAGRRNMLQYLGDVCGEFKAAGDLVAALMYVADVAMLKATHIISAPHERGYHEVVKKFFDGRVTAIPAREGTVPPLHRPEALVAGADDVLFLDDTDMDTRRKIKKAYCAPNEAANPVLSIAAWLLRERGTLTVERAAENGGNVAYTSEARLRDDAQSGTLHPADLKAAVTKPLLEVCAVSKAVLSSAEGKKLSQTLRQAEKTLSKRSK
Briefly: Trypanosoma cruzi tyrosyl tRNA synthetase (TcYRS) _High Tyrosine SOP. Particulars: 30 µM. The assay is classed as functional. More on the design: scale not given: in the data most compounds retested in dose-response had high values.
As for `N#Cc1ccc(N2CCCN(C(=O)CC3CCCO3)CC2)cc1` (stereo not drawn), the Percent Effect is 0.493%.

With `O=c1ccc(-c2cccs2)nn1CN1CCN(Cc2ccccc2)CC1`, the Percent Effect worked out at 3.17%.

Turning to `Cc1ccc(C(=O)NS(=O)(=O)c2cc(Cl)ccc2Cl)c(=O)[nH]1`, the Percent Effect came out at 5.94%.

As for `Cc1nccn1C1CCCN(C(=O)c2cc(O)nc3ccccc23)C1` (stereo not drawn), the Percent Effect came out at 6.4%.

Consider `CCCc1n[nH]c(C2CN(C(=O)c3cc(F)ccc3OC)CCO2)n1` (stereo not drawn), for which the Percent Effect was 6.4%.

As to `Cc1cnn(CC2CCCN2CCCc2nc3ccccc3o2)c1` (stereo not drawn), the Percent Effect came to 6.93%.

Regarding `CC(=O)N1CC(Cc2nccc3ccn(C)c23)C1`, the Percent Effect was 1.06%.

`CC(c1ccc(Cl)cc1)N1CCN(CCNS(C)(=O)=O)CC1` (stereo not drawn): the Percent Effect worked out at 4.76%.

Consider `CCn1ccnc1-c1nc2cc(S(=O)(=O)N3CCCC3)ccc2n1C`, for which the Percent Effect amounted to 3.23%.

For `Cc1ccc(CNCc2ccc(-n3nc(C)cc3C)nc2)cc1`, the Percent Effect came to 9.31%.

For the compound `CC(C)Oc1cccc(C(=O)C2CCCN(C(=O)c3ccccn3)C2)c1` (stereo not drawn), the Percent Effect is 0.529%.

Regarding `CCCS(=O)(=O)N1CCOCC2(CCN(c3ccccn3)C2)C1` (stereo not drawn), the Percent Effect was -3.17%.

Consider `CC(C)Oc1cccc(CNC(=O)NC(C)(C(=O)O)c2ccco2)c1` (stereo not drawn), for which the Percent Effect was 9.36%.

Take `O=C(Nc1cccc(CN2CCOC2=O)c1)N1CCSCC1`: the Percent Effect turned out to be 8.42%.

With `Cc1cc(C)cc(NC(=O)CN2CCCC(n3cncn3)C2)c1` (stereo not drawn), the Percent Effect came out at 2.97%.

Turning to `Cc1ncsc1CN1CC[C@H]2C(=O)N(c3ccccc3)CCO[C@H]2C1`, the Percent Effect was 11.7%.

For the compound `CCc1nccn1C1CCCN(C(=O)c2ccc3c(c2)OCO3)C1` (stereo not drawn), the Percent Effect is -1.94%.

On to `CCN(CC)CC(=O)NCCc1csc(N2CCCC2)n1`, for which the Percent Effect is -0.546%.

Regarding `COc1cc(NC(=O)c2cc(C)sc2C)c(C(=O)N(C)C)cc1OC`, the Percent Effect turned out to be 4.3%.

Turning to `O=C(Cn1ccc2sccc2c1=O)NCc1ccc2c(c1)OCO2`, the Percent Effect was 5.29%.

With `Cc1nc(CN2C(=O)COC3(CCN(Cc4ccco4)CC3)C2C)cs1` (stereo not drawn), the Percent Effect amounted to 3.12%.

In the case of `COc1cccc(S(=O)(=O)CCN2CCC3(CC2)OCCO3)c1`, the Percent Effect came out at 3.83%.

As for `CNC(=O)NC(=O)CN1CCC(c2cccc(F)c2)C1` (stereo not drawn), the Percent Effect was determined as 2.45%.

As to `N#Cc1ccc(CNCC(C(=O)N2CCOCC2)c2ccccc2)cc1` (stereo not drawn), the Percent Effect was determined as 4.3%.

For the compound `Cc1ccccc1CNc1nc(O)cc(C2CC(=O)N(C)C2)n1` (stereo not drawn), the Percent Effect came out at 2.15%.

With `COc1cccn(CC(=O)N(C)Cc2ccoc2)c1=O`, the Percent Effect was 2.08%.

For `CC(NCc1ccc(F)cc1)c1ccc(OCC(=O)NC2CC2)cc1` (stereo not drawn), the Percent Effect turned out to be 1.04%.

Consider `COc1c(C)cnc(CN2CCCCC2Cn2nc(C)nc2C)c1C` (stereo not drawn), for which the Percent Effect worked out at 14.3%.

For `O=C1NCCN1C1CCN(Cc2nc(-c3ccoc3)no2)CC1`, the Percent Effect came to 0.971%.

`Cc1cnc(N2CCCC3(CCN(Cc4csc(C)n4)C3=O)C2)nc1` (stereo not drawn): the Percent Effect was 4.17%.

`CCS(=O)(=O)N(C)c1ccc(C(=O)N2CCCC(C)C2)cc1` (stereo not drawn): the Percent Effect was -1.05%.

With `CC(=O)Nc1nc(C(=O)N2CCCC2c2noc(C)n2)cs1` (stereo not drawn), the Percent Effect is -1.94%.

`Cc1cccc(NC(=O)N2CCCn3cnc(CN4CCCC4)c3C2)c1`: the Percent Effect came to 16.8%.

Turning to `Cc1cc(C(F)(F)F)nn1CC(C)C(=O)Nc1ccncc1` (stereo not drawn), the Percent Effect came out at 1.06%.

On to `CNC(=O)c1ccc(OC2CCN(S(C)(=O)=O)CC2)c(Cl)c1`, for which the Percent Effect worked out at 6.32%.

For the compound `Cc1nnc(N2C[C@H](C(=O)NCC3CC3)[C@@H]3CCO[C@@H]3C2)s1`, the Percent Effect came to 0%.

With `CCOc1nnc(CNC2CCCN(c3ccc(C)nn3)C2)s1` (stereo not drawn), the Percent Effect was found to be 5.42%.

As for `CC(C)NC(=O)N1CCN(S(=O)(=O)C2CC2)CC2(CC(=O)N(C)C2)C1` (stereo not drawn), the Percent Effect amounted to 1.06%.

In the case of `Cc1noc(CN2CCN(CC(C)O)CC2)n1` (stereo not drawn), the Percent Effect is 6.93%.

Another assay addresses T1, Tyrosyl-tRNA synthetase, putative (Trypanosoma cruzi (strain CL Brener)). Briefly: Trypanosoma cruzi tyrosyl tRNA synthetase (TcYRS) SOP. Format: functional. Particulars: 30 µM. More on the design: scale not given: direction of the effect not stated beside the values.
Turning to `N#Cc1ccc(N2CCCN(C(=O)CC3CCCO3)CC2)cc1` (stereo not drawn), the Percent Effect came to 16.1%.

With `O=c1ccc(-c2cccs2)nn1CN1CCN(Cc2ccccc2)CC1`, the Percent Effect turned out to be 10.3%.

Consider `Cc1ccc(C(=O)NS(=O)(=O)c2cc(Cl)ccc2Cl)c(=O)[nH]1`, for which the Percent Effect turned out to be 23.2%.

Turning to `Cc1nccn1C1CCCN(C(=O)c2cc(O)nc3ccccc23)C1` (stereo not drawn), the Percent Effect stood at 13.9%.

On to `CCCc1n[nH]c(C2CN(C(=O)c3cc(F)ccc3OC)CCO2)n1` (stereo not drawn), for which the Percent Effect amounted to 11.1%.

Regarding `Cc1cnn(CC2CCCN2CCCc2nc3ccccc3o2)c1` (stereo not drawn), the Percent Effect was 18.3%.

As for `CC(=O)N1CC(Cc2nccc3ccn(C)c23)C1`, the Percent Effect was determined as 16.7%.

Turning to `CC(c1ccc(Cl)cc1)N1CCN(CCNS(C)(=O)=O)CC1` (stereo not drawn), the Percent Effect was 19.5%.

Take `CCn1ccnc1-c1nc2cc(S(=O)(=O)N3CCCC3)ccc2n1C`: the Percent Effect is 10%.

Turning to `Cc1ccc(CNCc2ccc(-n3nc(C)cc3C)nc2)cc1`, the Percent Effect is 19.5%.

In the case of `CC(C)Oc1cccc(C(=O)C2CCCN(C(=O)c3ccccn3)C2)c1` (stereo not drawn), the Percent Effect turned out to be 2.44%.

Consider `CCCS(=O)(=O)N1CCOCC2(CCN(c3ccccn3)C2)C1` (stereo not drawn), for which the Percent Effect worked out at 5.13%.

In the case of `CC(C)Oc1cccc(CNC(=O)NC(C)(C(=O)O)c2ccco2)c1` (stereo not drawn), the Percent Effect is 18.5%.

Turning to `O=C(Nc1cccc(CN2CCOC2=O)c1)N1CCSCC1`, the Percent Effect was 15.4%.

On to `Cc1cc(C)cc(NC(=O)CN2CCCC(n3cncn3)C2)c1` (stereo not drawn), for which the Percent Effect was 15.8%.

As for `Cc1ncsc1CN1CC[C@H]2C(=O)N(c3ccccc3)CCO[C@H]2C1`, the Percent Effect amounted to 16.7%.

`CCc1nccn1C1CCCN(C(=O)c2ccc3c(c2)OCO3)C1` (stereo not drawn): the Percent Effect was -4.88%.

As to `CCN(CC)CC(=O)NCCc1csc(N2CCCC2)n1`, the Percent Effect was -1.24%.

For `COc1cc(NC(=O)c2cc(C)sc2C)c(C(=O)N(C)C)cc1OC`, the Percent Effect is 13.6%.

`O=C(Cn1ccc2sccc2c1=O)NCc1ccc2c(c1)OCO2`: the Percent Effect came to 11.5%.

`Cc1nc(CN2C(=O)COC3(CCN(Cc4ccco4)CC3)C2C)cs1` (stereo not drawn): the Percent Effect was 6.17%.

Consider `COc1cccc(S(=O)(=O)CCN2CCC3(CC2)OCCO3)c1`, for which the Percent Effect was determined as 6.17%.

For `CNC(=O)NC(=O)CN1CCC(c2cccc(F)c2)C1` (stereo not drawn), the Percent Effect turned out to be 4.88%.

For the compound `N#Cc1ccc(CNCC(C(=O)N2CCOCC2)c2ccccc2)cc1` (stereo not drawn), the Percent Effect came to 13.6%.

Turning to `Cc1ccccc1CNc1nc(O)cc(C2CC(=O)N(C)C2)n1` (stereo not drawn), the Percent Effect was determined as 9.09%.

On to `COc1cccn(CC(=O)N(C)Cc2ccoc2)c1=O`, for which the Percent Effect stood at 3.7%.

In the case of `CC(NCc1ccc(F)cc1)c1ccc(OCC(=O)NC2CC2)cc1` (stereo not drawn), the Percent Effect amounted to 2.53%.

Consider `COc1c(C)cnc(CN2CCCCC2Cn2nc(C)nc2C)c1C` (stereo not drawn), for which the Percent Effect turned out to be 26.6%.

`O=C1NCCN1C1CCN(Cc2nc(-c3ccoc3)no2)CC1`: the Percent Effect stood at 12.2%.

Consider `Cc1cnc(N2CCCC3(CCN(Cc4csc(C)n4)C3=O)C2)nc1` (stereo not drawn), for which the Percent Effect was 20%.

Consider `CCS(=O)(=O)N(C)c1ccc(C(=O)N2CCCC(C)C2)cc1` (stereo not drawn), for which the Percent Effect was 5.13%.

Turning to `CC(=O)Nc1nc(C(=O)N2CCCC2c2noc(C)n2)cs1` (stereo not drawn), the Percent Effect was -17.1%.

`Cc1cccc(NC(=O)N2CCCn3cnc(CN4CCCC4)c3C2)c1`: the Percent Effect was determined as 11%.

With `Cc1cc(C(F)(F)F)nn1CC(C)C(=O)Nc1ccncc1` (stereo not drawn), the Percent Effect was -12.8%.

Turning to `CNC(=O)c1ccc(OC2CCN(S(C)(=O)=O)CC2)c(Cl)c1`, the Percent Effect was 10.3%.

On to `Cc1nnc(N2C[C@H](C(=O)NCC3CC3)[C@@H]3CCO[C@@H]3C2)s1`, for which the Percent Effect turned out to be 1.28%.

`CCOc1nnc(CNC2CCCN(c3ccc(C)nn3)C2)s1` (stereo not drawn): the Percent Effect was 23.5%.

On to `CC(C)NC(=O)N1CCN(S(=O)(=O)C2CC2)CC2(CC(=O)N(C)C2)C1` (stereo not drawn), for which the Percent Effect came to 6.41%.

Regarding `Cc1noc(CN2CCN(CC(C)O)CC2)n1` (stereo not drawn), the Percent Effect came out at 8.54%.
